{"source": "paper PMC4552634", "about": "“A New Set of Chemical Starting Points with Plasmodium falciparum Transmission-Blocking Potential for Antimalarial Drug Discovery” (PLoS ONE, 2015)", "note": "In all, about 13,000 compounds went through this assay and about 3,200 (25%) showed an effect of 50% or more. This is one part of the list.", "data": [{"tested_on": "P. falciparum stage V gametocytes", "design": "BacTiter-Glo ATP luminescence viability of purified stage V gametocytes in 384-well plates, per cent inhibition versus DMSO", "details": "48 h, 5 µM; inhibitor", "units": {"% Inhibition": "%"}, "values": [{"smiles": "O=S(=O)(NCCCN1CCOCC1)c1ccc2nccc(Nc3ccc(Oc4ccccc4)cc3)c2c1", "note": "[TCMDC-138692]", "% Inhibition": -57.28}, {"smiles": "CCNc1cc(C(=O)N[C@@H](Cc2ccccc2)[C@H](O)CNCCC(C)(C)C)c(F)c(N2CCCCS2(=O)=O)c1", "note": "[TCMDC-135165]", "% Inhibition": 62.14}, {"smiles": "CCCC(=O)Nc1ccc(OCCCN(Cc2cccc(C(F)(F)F)c2)c2ccc(C#N)c(C(F)(F)F)c2)cc1", "note": "[TCMDC-135666]", "% Inhibition": 6.029}, {"smiles": "CCc1ccc(-c2nc3cc(NC(=O)c4ccc([N+](=O)[O-])o4)ccc3o2)cc1", "note": "[TCMDC-123924]", "% Inhibition": 1.176}, {"smiles": "CCn1cnc2c(Nc3cccc([N+](=O)[O-])c3)nc(N3CCC(N4CCCCC4)CC3)nc21", "note": "[TCMDC-124437]", "% Inhibition": 69.16}, {"smiles": "CCOC(=O)c1ccc(N2CCN(c3cc(Cl)ccc3C)CC2)c(NC(=O)Nc2ccc(Cl)c(Cl)c2)c1", "note": "[TCMDC-124007]", "% Inhibition": -37.8}, {"smiles": "COC(=O)c1ccccc1COc1ccc(CC2(NC(=O)[C@H](Nc3ccc(C#N)c4ccccc34)C(C)(C)C)CCCC2)cc1", "note": "[TCMDC-136783]", "% Inhibition": 21.91}, {"smiles": "Cc1cc(NN=Cc2ccccc2F)c2cc(C(F)(F)F)ccc2n1", "note": "[TCMDC-142027]", "% Inhibition": -61.45}, {"smiles": "CCCCNc1c(C(=O)OCC)c(C)nc2c1[nH]c1ccccc12", "note": "[TCMDC-131541]", "% Inhibition": -37.58}, {"smiles": "COc1ccc2nccc([C@@H](O)CN3CCC(NCc4cc5ccccc5cn4)CC3)c2n1", "note": "[TCMDC-140714]", "% Inhibition": 12.93}, {"smiles": "COC(=O)c1cc2cccc(NC[C@@H](C)NC[C@H](O)c3cccc(Cl)c3)c2[nH]1", "note": "[TCMDC-137770]", "% Inhibition": 45}, {"smiles": "CCOCCCNc1sc(S(=O)(=O)c2ccccc2)nc1S(=O)(=O)c1ccc(C)cc1", "note": "[TCMDC-124750]", "% Inhibition": 20.27}, {"smiles": "NC(=O)c1ccsc1NC(=O)CNC(c1ccccc1)c1ccc(Cl)cc1", "note": "(stereo not drawn) [TCMDC-125330]", "% Inhibition": 14.63}, {"smiles": "O=C(Nc1cccc(-c2nn3ccccc3c2-c2ccnc(Nc3ccc(C(=O)N4CCOCC4)cc3)n2)c1)c1c(F)cccc1F", "note": "[TCMDC-135910]", "% Inhibition": -23.59}, {"smiles": "CC(C)CCNc1nc(NCCc2ccccc2)c2cc(O)ccc2n1", "note": "[TCMDC-138405]", "% Inhibition": 95.11}, {"smiles": "COc1cc(CNCCCNc2nc3ccsc3c(=O)[nH]2)c2[nH]cc(Cl)c2c1", "note": "[TCMDC-140349]", "% Inhibition": -35.52}, {"smiles": "Cc1cc(NC(=O)Nc2ccc(I)c(OCCN(C)C)c2)ccc1Br", "note": "[TCMDC-139108]", "% Inhibition": -4.695}, {"smiles": "Cc1cc(CN2CC[C@H](NC(=O)c3ccc(Cl)c(Cl)c3)C2)ccc1OCCN1CCCC1", "note": "[TCMDC-140279]", "% Inhibition": -2.29}, {"smiles": "CC(C)CNCc1ccc(-c2cccc(CNc3ccc4ncccc4c3)c2)cc1", "note": "[TCMDC-140719]", "% Inhibition": 58.47}, {"smiles": "Cc1cccc2[nH]c(-c3cccc(-c4cccc(NC(=O)Nc5ccccc5)c4)c3)nc12", "note": "[TCMDC-133152]", "% Inhibition": -23.55}, {"smiles": "Cc1cccc2[nH]c(-c3ccc(-c4cccc(CNCCCNS(C)(=O)=O)c4)cc3)nc12", "note": "[TCMDC-133082]", "% Inhibition": -3.877}, {"smiles": "O=C(c1cc(-c2cccs2)[nH]n1)N1CCN(S(=O)(=O)c2ccc(Cl)cc2)CC1", "note": "[TCMDC-124702]", "% Inhibition": 54.51}, {"smiles": "O=[N+]([O-])c1ccc(C=NNc2nc(Nc3ccccc3)nc(Nc3ccccc3)n2)o1", "note": "[TCMDC-125802]", "% Inhibition": 108.2}, {"smiles": "CO/C(=C\\C=C\\c1cc2cc(Cl)c(Cl)cc2[nH]1)C(=O)NCCN1CCCCC1", "note": "[TCMDC-139019]", "% Inhibition": 39.34}, {"smiles": "Cc1nc(-c2ccc(C#N)cc2)sc1C(=O)NCCCCN1CCC(c2ccc3c(c2OCCO)CCCC3)CC1", "note": "[TCMDC-138879]", "% Inhibition": 11.85}, {"smiles": "CCNc1cc(C(=O)N[C@@H](Cc2ccccc2)[C@H](O)CNC2(C(C)C)CCC2)cc(N2CCCCS2(=O)=O)c1", "note": "[TCMDC-135375]", "% Inhibition": 21.07}, {"smiles": "Cc1ccc2c(N/N=C/c3cccc([N+](=O)[O-])c3)cc(C)nc2c1", "note": "[TCMDC-142072]", "% Inhibition": 87.02}, {"smiles": "Cc1cc(NN=Cc2ccccn2)c2cc(C(F)(F)F)ccc2n1", "note": "[TCMDC-142022]", "% Inhibition": 35.2}, {"smiles": "Cc1onc(-c2ccccc2)c1-c1nc(NCc2ccccc2Cl)no1", "note": "[TCMDC-134205]", "% Inhibition": -12.6}, {"smiles": "O=C1C(c2ccccc2)=C(Nc2cccc([N+](=O)[O-])c2)c2ccccc21", "note": "[TCMDC-125484]", "% Inhibition": 25.85}, {"smiles": "c1ccc2c(c1)CN(CC1CCOCC1)CC1(CCN(Cc3c[nH]c4cnccc34)CC1)O2", "note": "[TCMDC-133380]", "% Inhibition": 13.86}, {"smiles": "Oc1ccc(CCNc2nc(NCc3ccccc3-c3ccc(F)cc3)nc(N3CCNCC3)n2)cc1", "note": "[TCMDC-133783]", "% Inhibition": 11.92}, {"smiles": "CCCCCc1ccc(N2C(N)=NC(N)=NC2(C)C)cc1", "note": "[TCMDC-137709]", "% Inhibition": 8.731}, {"smiles": "C=CCNC(=O)CCCN=C(N)N", "note": "[TCMDC-131668]", "% Inhibition": 6.787}, {"smiles": "Cc1cc(OCCCN2CCC(NS(=O)(=O)c3ccc(C(F)(F)F)cc3)CC2)c2ccccc2n1", "note": "[TCMDC-136277]", "% Inhibition": -32.21}, {"smiles": "C#CCOc1ccc(CC(C)NCC(O)c2cccc(C(F)(F)F)c2)cc1", "note": "(stereo not drawn) [TCMDC-131480]", "% Inhibition": 12.31}, {"smiles": "COc1cccc(CNc2noc(-c3c(-c4ccccc4)noc3C)n2)c1OC", "note": "[TCMDC-134204]", "% Inhibition": 10.03}, {"smiles": "CC(Oc1c(C2CCN(CCCCNC(=O)c3ccc(-c4ccc(Cl)cc4)cc3)CC2)ccc2c1CCCC2)C(N)=O", "note": "(centres unmarked) [TCMDC-134653]", "% Inhibition": 65.96}, {"smiles": "O=C(/C=C/c1ccc(F)c(Br)c1)NCCCCCN1CCC(c2c[nH]c3ccccc23)CC1", "note": "[TCMDC-139235]", "% Inhibition": -23.07}, {"smiles": "CCC(=C(CC)c1ccc(O)c(CNC2CCCCC2)c1)c1ccc(O)c(CNC2CCCCC2)c1", "note": "[TCMDC-137481]", "% Inhibition": 84.66}, {"smiles": "Cc1cc(N(C)CCCN(C)C)nc(Nc2ccc(Cl)cc2)n1", "note": "[TCMDC-136887]", "% Inhibition": 28.42}, {"smiles": "COc1ccc2nccc([C@@H](O)CN3CCC(NC(=O)c4ccc(Cl)c([N+](=O)[O-])c4)CC3)c2c1", "note": "[TCMDC-141037]", "% Inhibition": -23.07}, {"smiles": "CCCc1cc(Cc2cnc(N)nc2N)cc(CC)c1OC", "note": "[TCMDC-137693]", "% Inhibition": 21.32}, {"smiles": "Cc1cc(N)nc2cc(CNCCc3ccccc3Br)ccc12", "note": "[TCMDC-138095]", "% Inhibition": 22.25}, {"smiles": "CNCc1ccc(-c2ccc3ccnc(N)c3c2)cc1", "note": "[TCMDC-136789]", "% Inhibition": 95.61}, {"smiles": "Cc1ccc(Cn2ncc(N3CCCNCC3)c(Cl)c2=O)cc1NC(=O)Nc1ccc(-c2ccccc2)cc1", "note": "[TCMDC-141924]", "% Inhibition": 99.19}, {"smiles": "Cn1nc(-c2ccc(CNC3CCc4ccccc43)cc2)c2cnc(NCCCN3CCCC3)nc21", "note": "(centres unmarked) [TCMDC-135036]", "% Inhibition": 65.55}, {"smiles": "COc1ccc(NC(=O)[C@H](CC(C)C)Nc2cc(C)nc(Nc3ccccc3)n2)cc1", "note": "[TCMDC-134738]", "% Inhibition": -4.957}, {"smiles": "CCCNC(=O)c1cncc(-c2cccc(CNC3Cc4ccccc4C3)c2)c1", "note": "[TCMDC-134220]", "% Inhibition": -28.4}, {"smiles": "COc1cccc(OC)c1C(=O)N1CCC2(CC1)C(=O)N(CC(=O)NC1CCCCC1)CN2c1ccccc1", "note": "[TCMDC-125168]", "% Inhibition": -28.41}, {"smiles": "COc1ccccc1C(=O)N1CCN(Cc2cccs2)CC1", "note": "[TCMDC-139297]", "% Inhibition": 0.2209}, {"smiles": "Cn1ccc(C(=O)Nc2ccc3c(c2)CN(Cc2ccc(N4CCCC4)o2)CCC3)n1", "note": "[TCMDC-134722]", "% Inhibition": -3.632}, {"smiles": "O=C(O)C(F)(F)F.c1ccc2[nH]c(-c3ccc(-c4ccc(CNCC5CCCO5)cc4)s3)nc2c1", "note": "(centres unmarked) [TCMDC-133106]", "% Inhibition": -3.113}, {"smiles": "O=C(/C=C/c1ccc(Cl)c(Cl)c1)NCCCCCN1CCC(NC(=O)Nc2ccccc2F)CC1", "note": "[TCMDC-139386]", "% Inhibition": -2.666}, {"smiles": "COC(=O)c1ccc(CC(C)NCC(O)c2cccc(C(F)(F)F)c2)cc1F", "note": "(stereo not drawn) [TCMDC-131519]", "% Inhibition": 6.156}, {"smiles": "COCCn1c(Sc2ccc(C#N)c([N+](=O)[O-])c2)nnc1-c1ccc(N(C)C)cc1", "note": "[TCMDC-135613]", "% Inhibition": 43.33}, {"smiles": "COc1ccc2nccc([C@@H](O)CN3CCC(NCc4ccc5cccc(O)c5n4)CC3)c2c1", "note": "[TCMDC-140715]", "% Inhibition": -19.01}, {"smiles": "COc1ccccc1CCC(C)(C)NC(=O)CC(CCc1ccccc1)Nc1ccc(C#N)c2ccccc12", "note": "(centres unmarked) [TCMDC-132307]", "% Inhibition": 13.06}, {"smiles": "Oc1cccc(Nc2ccnc3cc(-c4cc5ccccc5o4)ccc23)c1", "note": "[TCMDC-138287]", "% Inhibition": -55.42}, {"smiles": "CC(C)CCNCc1ccc(OCc2cccc(COc3ccc(CNCCC(C)C)cc3I)c2)c(I)c1", "note": "[TCMDC-137274]", "% Inhibition": 110.6}, {"smiles": "O=C(NCCCN1CCOCC1)c1ccc(-c2cccc(NC(=O)c3ccc(Cl)c(Cl)c3)c2)cc1", "note": "[TCMDC-133693]", "% Inhibition": -20.47}, {"smiles": "C=C(C)CSc1nc2c(c(=O)n1CCc1ccccc1)C1(CCCC1)Cc1ccccc1-2", "note": "[TCMDC-123892]", "% Inhibition": 66.35}, {"smiles": "O=C(Nc1ccc(N2CCN(Cc3ccccc3Cl)CC2)cc1)c1ccc([N+](=O)[O-])o1", "note": "[TCMDC-125230]", "% Inhibition": 2.358}, {"smiles": "CCCN1CCC2(CC1)NC(C(=O)NCCC(C)C)Cc1c2[nH]c2cc(Cl)ccc12", "note": "(stereo not drawn) [TCMDC-141295]", "% Inhibition": -32.44}, {"smiles": "CCCN(CCC)C(=O)c1cc(C(=O)N[C@@H](Cc2ccccc2)[C@H](O)CNC(C)(C)c2cccc(C(F)(F)F)c2)cc(N2CCCCS2(=O)=O)c1", "note": "[TCMDC-134675]", "% Inhibition": 20.25}]}]}
